In the library only some 3.7% were active in any assay of this set; here they are far more common.
Nrf2 ARE act = qHTS of Nrf2 Activators; AREc32 ARE-luciferase reporter (MCF7-derived line), luminescence, 24 h; Potency, µM (highest dose often 46.1 µM), most hits filed as activators; 410,000 compounds, 0.31% hits; AID 624171, 2012; note: nearly all actives have a fitted effect of over 65% in size
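Quantitative high-throughput format: AREc32 reporter cells, 1000 per well, received compound by pin transfer and were incubated 24 hr at 37 deg C, 5% CO2, before Steady-Glo luminescence detection.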
Nrf2 inh = Nrf2 qHTS screen for inhibitors | A549 ARE-Fluc reporter, luciferase luminescence, 18-24 h | 360,000 compounds, 2.1% hits | Potency, µM (highest dose often 46 µM), usual class: inhibitors; note: nearly all actives have a fitted effect of over 60% in size
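Nrf2 function is reported as luminescence of an ARE-controlled luciferase in A549 cells. Compounds were tested at several concentrations, and a CellTiter-Fluor read on the same wells flagged cytotoxicity.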
miR-21 act = qHTS Assay for Modulators of miRNAs and/orActivators of miR-21. HeLa miR-21 FLuc reporter, luciferase, 48 h. Potency, µM (series often up to 38.3 µM), usual class: activators. 340,000 tested, under 10 active. AID 2288, 2010;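 note: miR-21 action dims this reporter so a rising signal means less miR-21 action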
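Compounds were titrated across several concentrations (up to approximately 40 uM) and incubated 48 hours with HeLa miR-21-FLuc reporter cells (miR-21 target sequence downstream of FLuc, endogenous miR-21). Readout was firefly luciferase luminescence after lytic detection reagent.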
ClpP mod = qHTS Assay for Activators of ClpP; ATP-dependent Clp protease proteolytic subunit (Bacillus subtilis (strain 168)), P80244; purified B. subtilis ClpP, FRET peptide cleavage, 20 min; Potency, µM (series often up to 57.5 µM); 340,000 compounds, 1.9% hits; active = well fitted falling curve with a large enough effect; inconclusive = small, poorly fitted or top-dose-only effect; inactive = no such curve, though single readings can be large or run the other way; note: the source files actives as falling curves though it sought activators and does not explain the sign; nearly all actives have a fitted effect of over 65% in size
Target sequence (P80244 whole entry, looked up): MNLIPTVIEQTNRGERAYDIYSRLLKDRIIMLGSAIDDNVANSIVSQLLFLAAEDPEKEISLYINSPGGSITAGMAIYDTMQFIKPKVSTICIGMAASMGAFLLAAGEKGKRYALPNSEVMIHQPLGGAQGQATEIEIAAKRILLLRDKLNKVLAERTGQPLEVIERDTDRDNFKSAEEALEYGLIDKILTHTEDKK
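Buffer: 100 mM Tris/HCl pH8, 100 mM KCl, 0.05% low protease BSA, 2.5% glycerol, 0.01% Tween-20. ClpP 10 microg/mL final; 20 min RT; delta FRET normalized to ADEP and DMSO controls.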
IL2 activator = qHTS of IL-2 Activators. activation, % (series mostly up to about 46 µM). AID 652025, 2013. IL-2 activation reporter assay, cell-based qHTS; stimulated with anti-CD3/CD4/CD28 beads; in transgenic mouse T cells. 360,000 compounds, 0.065% hits; in the data active = activation above about 50%; inconclusive = mostly about 30% to 49%
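Using fluorescent plate cytometry, EGFP and DsRed are detected in transgenic mouse T cells stimulated 18 h at 37 degrees C with antibody-coated beads after 60 min compound pretreatment.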
A549 viability = Nrf2 qHTS screen for inhibitors: counterscreen for cytotoxicity; Potency, µM (top dose mostly 46 µM), hits mostly inhibitors; 390,000 compounds, 0.16% hits; AID 504648, 2011; A549 ARE-Fluc cells, CellTiter-Fluor viability, 18-24 h
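Cytotoxicity counterscreen: CellTiter-Fluor fluorescence was measured in A549 ARE_Fluc cells after 18-24 h of compound exposure in a concentration series. The subsequent BugLite luminescent read reports ARE-luciferase activity.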
A number is an active result; – = inactive; ? = inconclusive; · = not tested or not shown; [ ] = another dose, or the depositor's remark. Unless noted, calls come from the whole dose curve; as a rule, active = well fitted curve in the direction sought with a large enough effect; inconclusive = small, poorly fitted or top-dose-only effect, or another doubt; inactive = no such curve, though single readings can be large; an effect the other way counts as inactive or inconclusive.

SMILES	Nrf2 ARE act	Nrf2 inh	miR-21 act	ClpP mod	IL2 activator	A549 viability
COc1ccc(NC(=O)N2CCN(c3nc(-c4cccc(OC)c4)cs3)CC2)cc1	–	?	–	–	–	–
Cc1ccc(-n2c(Cc3ccccc3)n[nH]c2=S)c(C)c1	–	13µM	–	·	–	–
CCOC(=O)c1cc2c(=O)n3ccccc3nc2n(CCOC)c1=NC(=O)C(C)(C)C	–	–	–	17.8µM	–	?
COc1ccc(-n2nc(C)c3c(C(F)(F)F)cc(-c4cccnc4)nc32)cc1	–	–	–	–	·	–
CCOc1ccc(C2C(=O)N(C3CCCCCC3)CC(=O)N2CCC2=CCCCC2)cc1OC (stereo unspecified)	–	·	–	–	·	–
CC1=C(C(=O)OCC2CCCCC2)C(c2cccc(F)c2F)CC(=O)N1 (stereo unspecified)	–	–	–	–	·	–
COc1ccccc1C(=O)NCCC(=O)Nc1ccc(S(=O)(=O)N2CCC(C)CC2)cc1	–	12µM	·	–	–	–
COc1ccccc1-c1cc2ccccc2[nH]1	–	?	–	40µM	–	–
Fc1ccccc1N1CC(c2ccccc2)C(c2cccs2)=N1 (stereo unspecified)	–	–	–	16µM	–	–[1.84 µM]
CCc1ccc2c(CN3CCN(S(=O)(=O)c4cccs4)CC3)cc(=O)oc2c1	–	?	–	32µM	–	–
O=C(CN(c1ccc2c(c1)OCCO2)S(=O)(=O)c1ccccc1)N1CCN(Cc2ccccc2)CC1	–	–	–	32µM	–	–
Cc1cccc(Cn2c(SCc3ccc(C(=O)NC4CCCC4)cc3)nc3ccncc32)c1	–	21µM	–	–	·	–
Cc1cc(-c2ccccc2)nc(N/N=C/c2ccccc2)n1	–	?	–	·	–	–
COc1ccccc1-c1sc2ccccc2c1-c1ccc(OCCN2CCOCC2)cc1	–	–	·	–	–	–
Cc1ccccc1Cn1c(SCc2ccc(C(=O)NCCc3ccccc3)cc2)nc2ccncc21	–	?	–	–	·	?
Cc1ccc(NC(=O)CSc2nnc(-c3nnn(-c4ccc(F)cc4)c3C)o2)cc1Br	–	–	–	–	·	–
Cc1cc(OCC(=O)NNC(=O)c2ccncc2)ccc1C(C)C	–	–	·	4µM	–	–
O=S(=O)(Nc1cccc(-c2ccc(N3CCCCC3)nn2)c1)c1cccc(F)c1	–	·	–	–	·	–
COc1cccc(CNC(=O)C2CCCN(c3nnc(-n4c(C)ccc4C)s3)C2)c1OC (stereo unspecified)	–	–	–	–	·	–
O=C(O)CSc1nnc(-c2cc3ccccc3o2)n1-c1ccccc1	–	·	–	22µM	–	–
COc1ccccc1-c1sc2ccccc2c1-c1ccc(O)cc1	–	–	·	20µM	–	–
CCOC(=O)CCc1c(C)n(CC)c2cc(-c3ccccc3OC)nn2c1=O	–	–	–	11µM	–	–
O=C(c1ccc(Cn2cc(Cl)c([N+](=O)[O-])n2)cc1)N1CCN(Cc2ccccc2)CC1	–	21µM	–	–	–	–
COc1ccc(S(=O)(=O)N(CC(=O)Nc2cccc(C)c2)c2ccc(C)cc2)cc1OC	–	·	–	–	·	–
O=c1c2ccccc2n(Cc2ccccc2F)c(=O)n1-c1cccc(F)c1	–	–	–	?	·	–
CCCn1c(SCc2nc(-c3cc(OC)ccc3OC)no2)nnc1-c1ccc(Cl)cc1	–	–	–	–	·	?
O=C(CSc1nnc(-c2ccccc2)n1Cc1ccco1)Nc1ccc(S(=O)(=O)N2CCCC2)cc1	–	16µM	–	–	–	–

Screening data: PubChem, National Center for Advancing Translational Sciences (NCATS)
